Measured values published in paper PMC8159961, “Exploring protein hotspots by optimized fragment pharmacophores” (Nature Communications, 2021).
Values without a mark were called inactive. No rule for the calls is given here.

Each molecule was assayed against histone methyltransferase SET domain containing 2 (SETD2) (Homo sapiens, UniProt Q9BYW2) (assay: primary screen, binary call; higher = more effect of the substance).
Protocol: The Chemiluminescence assay evaluates SETD2 specific tri -methylation activity towards histone H3K36. The kit consist s of recombinant SETD2, S-adenosylmethionine and a specific H3K36me3 antibody and was performed according to the manufacturer’s protocol (Catalo g- No. 52060, https://bpsbioscience.com/setd2 -chemiluminescent-assay-kit-52060). Values were blank corrected and normalized . Enzymatic activities were calculated relative to the positive control of the kit (full enzymatic activity) and to the known SET doma in inhibitor Sinefungin28 used as negative control (complete enzymatic activity inhibition). Compounds used were diluted in DMSO.

Sequence of histone methyltransferase SET domain containing 2 (SETD2) (Q9BYW2 whole entry, looked up, the tested form may be a part): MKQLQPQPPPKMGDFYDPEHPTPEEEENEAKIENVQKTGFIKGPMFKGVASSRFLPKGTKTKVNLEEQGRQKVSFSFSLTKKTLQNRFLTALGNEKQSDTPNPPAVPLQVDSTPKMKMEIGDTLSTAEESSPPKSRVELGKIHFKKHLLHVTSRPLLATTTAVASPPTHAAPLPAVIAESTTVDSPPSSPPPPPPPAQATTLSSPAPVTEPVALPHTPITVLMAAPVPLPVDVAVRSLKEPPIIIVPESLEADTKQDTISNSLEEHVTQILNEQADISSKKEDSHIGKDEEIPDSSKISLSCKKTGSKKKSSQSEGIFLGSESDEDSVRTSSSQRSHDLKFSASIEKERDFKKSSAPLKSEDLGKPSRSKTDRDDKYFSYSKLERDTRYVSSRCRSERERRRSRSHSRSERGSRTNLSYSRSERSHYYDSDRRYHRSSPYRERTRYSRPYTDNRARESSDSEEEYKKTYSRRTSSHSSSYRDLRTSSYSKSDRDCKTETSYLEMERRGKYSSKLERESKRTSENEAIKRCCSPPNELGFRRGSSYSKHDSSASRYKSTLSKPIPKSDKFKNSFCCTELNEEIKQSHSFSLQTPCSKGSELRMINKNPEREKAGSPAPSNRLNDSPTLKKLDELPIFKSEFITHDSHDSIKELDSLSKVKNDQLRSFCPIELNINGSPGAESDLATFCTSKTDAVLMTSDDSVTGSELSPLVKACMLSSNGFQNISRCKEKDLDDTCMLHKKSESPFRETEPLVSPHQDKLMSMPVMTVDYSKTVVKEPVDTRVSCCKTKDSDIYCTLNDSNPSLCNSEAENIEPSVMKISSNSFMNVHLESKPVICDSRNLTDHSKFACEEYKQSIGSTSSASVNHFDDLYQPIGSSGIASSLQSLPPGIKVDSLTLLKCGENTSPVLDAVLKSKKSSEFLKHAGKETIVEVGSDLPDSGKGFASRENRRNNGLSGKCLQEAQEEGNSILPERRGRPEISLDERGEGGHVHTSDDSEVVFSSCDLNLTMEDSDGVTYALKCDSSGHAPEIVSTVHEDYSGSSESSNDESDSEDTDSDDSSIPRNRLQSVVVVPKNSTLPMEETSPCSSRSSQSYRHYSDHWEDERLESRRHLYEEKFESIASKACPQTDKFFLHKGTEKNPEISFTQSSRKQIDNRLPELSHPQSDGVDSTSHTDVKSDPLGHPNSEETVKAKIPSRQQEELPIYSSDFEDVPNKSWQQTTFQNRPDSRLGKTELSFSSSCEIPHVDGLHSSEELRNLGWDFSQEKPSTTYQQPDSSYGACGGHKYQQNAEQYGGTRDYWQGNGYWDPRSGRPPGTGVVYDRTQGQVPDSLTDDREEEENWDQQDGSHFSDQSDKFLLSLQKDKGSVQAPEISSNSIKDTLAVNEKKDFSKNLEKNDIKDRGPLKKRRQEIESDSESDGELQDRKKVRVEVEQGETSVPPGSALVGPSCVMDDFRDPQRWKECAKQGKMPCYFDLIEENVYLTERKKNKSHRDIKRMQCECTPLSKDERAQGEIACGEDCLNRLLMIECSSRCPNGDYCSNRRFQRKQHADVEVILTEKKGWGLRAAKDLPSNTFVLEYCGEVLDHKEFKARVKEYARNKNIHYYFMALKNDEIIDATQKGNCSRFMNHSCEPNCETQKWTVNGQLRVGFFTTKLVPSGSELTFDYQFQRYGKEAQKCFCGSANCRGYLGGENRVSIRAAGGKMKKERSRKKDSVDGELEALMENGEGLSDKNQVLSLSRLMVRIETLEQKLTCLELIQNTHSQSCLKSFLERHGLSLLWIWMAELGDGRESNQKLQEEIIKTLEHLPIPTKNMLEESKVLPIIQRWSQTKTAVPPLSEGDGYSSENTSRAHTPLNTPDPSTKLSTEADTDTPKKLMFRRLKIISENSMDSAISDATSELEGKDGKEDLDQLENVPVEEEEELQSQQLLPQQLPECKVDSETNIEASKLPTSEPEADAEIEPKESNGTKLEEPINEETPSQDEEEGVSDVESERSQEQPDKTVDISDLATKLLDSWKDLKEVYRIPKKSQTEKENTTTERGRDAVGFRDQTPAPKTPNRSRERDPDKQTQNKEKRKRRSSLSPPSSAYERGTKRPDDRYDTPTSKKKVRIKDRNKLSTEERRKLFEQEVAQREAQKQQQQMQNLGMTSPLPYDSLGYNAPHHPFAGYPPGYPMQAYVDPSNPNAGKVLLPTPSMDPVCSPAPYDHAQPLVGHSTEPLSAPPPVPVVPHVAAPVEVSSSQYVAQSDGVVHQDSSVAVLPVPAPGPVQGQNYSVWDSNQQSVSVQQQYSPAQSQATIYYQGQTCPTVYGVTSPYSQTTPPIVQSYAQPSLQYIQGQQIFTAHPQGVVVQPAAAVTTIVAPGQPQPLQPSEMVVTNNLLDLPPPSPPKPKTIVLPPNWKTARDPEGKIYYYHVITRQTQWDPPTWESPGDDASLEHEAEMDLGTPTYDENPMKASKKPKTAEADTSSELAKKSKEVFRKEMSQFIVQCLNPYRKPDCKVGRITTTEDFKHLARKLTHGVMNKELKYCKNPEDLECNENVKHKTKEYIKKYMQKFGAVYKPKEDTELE

| SMILES | SETD2 |
| --- | --- |
| Fc1ccc(CC2CCCNC2)cc1 (stereo not shown) | 0 |
| Cn1c(N)nc2ccccc21 | 1 (active) |
| CCc1ccc(NC2=NCCCS2)cc1 | 0 |
| Oc1nnc(-c2ccccc2)o1 | 0 |
| CC1C(=O)NC(=O)N1c1ccc(Cl)cc1 (stereo not shown) | 0 |
| Clc1ccc2nnnn2n1 | 0 |
| O=C1NC(=O)/C(=C\c2cccs2)N1 | 1 (active) |
| Cc1cc(N)no1 | 0 |
| O=C1CSC(Nc2ccc(F)cc2)=N1 | 0 |
| O=C(c1ccccc1F)N1CCNCC1 | 0 |
| O=C(O)C1CCCN(C(=O)N2CCCC2)C1 (stereo not shown) | 0 |
| Nc1nnc(-c2cccs2)[nH]1 | 0 |
| O=c1ccc2c([nH]1)CCCC2 | 0 |
| NCC1(c2ccccc2)CCOCC1 | 0 |
| CCc1nccn1CC(=O)O | 0 |
| CCn1cnc2ccccc21 | 0 |
| CC1(C)OC(=O)c2cc(Br)c(O)cc2O1 | 0 |
| CN1CC(=O)NC1=O | 0 |
| CS(=O)(=O)Nc1ccc(C(=O)O)cc1 | 1 (active) |
| Nc1ccc(-c2ccccc2)cc1C(=O)O | 0 |

| SMILES | SETD2 |
| --- | --- |
| c1ccc(-c2ccncc2)cc1 | 0 |
| Oc1cnc(-c2ccccc2)nc1 | 0 |
| Cc1ccc(-c2ccc(O)cc2)cc1 | 0 |
| COc1ccc(CN2CCNCC2)cc1F | 0 |
| CC(CN)N1CCc2sccc2C1 (stereo not shown) | 0 |
| Cc1nccn1Cc1cccc(C#N)c1 | 0 |
| CC(=O)c1ccc2c(c1)CNCC2 | 0 |
| FC1(F)CNCC(F)(F)O1 | 0 |
| Nc1ccc(SC(F)F)cc1 | 0 |
| CC(=O)c1sc(-c2ccc(O)cc2)nc1C | 0 |
| Oc1ccc(-n2cncn2)cc1 | 0 |
| O=C(c1ccncc1)N1CCNCC1 | 0 |
| O=C1CCN(c2ccccn2)CC1 | 0 |
| O=C1CNCCN1c1ccccc1 | 0 |
| O=C1CCC(=O)N(c2ccccc2)N1 | 0 |
| c1ccc2sc(N3CCNCC3)nc2c1 | 0 |
| CN(C)c1cc(CN)ccn1 | 0 |
| Cc1ccc(CCNc2ccccc2)cn1 | 0 |
| COc1ccccc1C1CCNCC1 | 0 |
| Fc1ccc2c(C3CCNCC3)c[nH]c2c1 | 0 |
